Our source for the growth values is PubChem BioAssay (NCI).

Assay in all cases: NCI-60 one-dose screen, 48 h (100 = growth as untreated, 0 = no growth, -100 = all killed)
What all share (details): 10 µM unless noted

In experiment [1] the test system is RPMI-8226 leukemia.
The subject of experiment [2] is OVCAR-8 ovarian.
Experiment [3] relates to OVCAR-5 ovarian.
The test system of experiment [4] is OVCAR-4 ovarian.
For experiment [5], the system named is SK-OV-3 ovarian.
Experiment [6] has as its system IGROV1 ovarian.
Experiment [7] concerns OVCAR-3 ovarian.
Experiment [8] relates to HS 578T breast.
The test system of experiment [9] is NCI/ADR-RES ovarian.
Experiment [10] concerns T-47D breast.
In experiment [11] the test system is BT-549 breast.
Experiment [12] concerns MDA-MB-435 melanoma.
The subject of experiment [13] is SW-620 colon.
Experiment [14] relates to MCF7 breast.
In experiment [15] the test system is HCT-116 colon.
In experiment [16] the test system is HCC-2998 colon.
In experiment [17] the test system is KM12 colon.

Compounds without any hit were thinned out: in the full panel of roughly 83,000, 20% have a hit.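 48-hour exposure, single concentration, 96-well plates; percent growth endpoint where 0 means no net growth. Active: below 10.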 Values without a mark were called inactive. Calls of active or inactive are those of the source.

For the compound `COc1ccc2c(c1)/C(=C1\S/C(=N/c3nnc(C)s3)NC1=O)C(=O)N2Cc1ccc(Cl)cc1`, the growth in [1] was 40.3%; in experiment [2] it was 52.2%; in [3], 90.5%; in experiment [4], 44.7%; in experiment [5], 70%; in experiment [6], 41.9%. Further, the growth in experiment [7] was 42.2%; in experiment [8] it was 55.1%; in [9] it was 32%; in [10], 42%; in experiment [11] it was 54.6%; in experiment [12], 52.8%. Moreover, the growth in [13] was 49.3%; in experiment [14] it was 45.8%; in [15] it was 31.7%; in experiment [16], 34.2%; in experiment [17] it was 28.6%.

With `CC(=O)OC[C@]12CC[C@@H](c3cn(Cc4ccc(Cn5cc([C@@H]6CC[C@]7(COC(C)=O)CC[C@]8(C)[C@H](CC[C@@H]9[C@@]%10(C)CC[C@H](OC(C)=O)C(C)(C)[C@@H]%10CC[C@]98C)[C@@H]67)nn5)cc4)nn3)[C@@H]1[C@H]1CC[C@@H]3[C@@]4(C)CC[C@H](OC(C)=O)C(C)(C)[C@@H]4CC[C@@]3(C)[C@]1(C)CC2`, the growth in experiment [1] is 108%; in experiment [2] it was 92%; in experiment [3], 102%; in experiment [4], 109%; in experiment [5] it was 100%; in experiment [6], 105%. The growth in experiment [7] was 97.4%; in experiment [8], 97.2%; in experiment [9], 102%; in experiment [10], 87.1%; in [11] it was 91.4%; in experiment [12], 105%. The growth was 106% in experiment [13]; 92.1% in [14]; 109% in experiment [15]; 104% in experiment [16]; 106% in experiment [17].

`Cc1cc(O)cc(O)c1N=NC1=NCCS1`: the growth in experiment [1] was 106%; in [2], 101%; in experiment [3], 101%; in experiment [4], 102%; in [5] it was 97.2%; in [6], 104%. The growth in experiment [7] is 104%; in experiment [8] it was 116%; in experiment [9], 103%; in experiment [10] it was 92.5%; in experiment [11] it was 93.9%; in [12], 105%. The growth in experiment [13] was 111%; in experiment [14] it was 86.5%; in experiment [15], 93.3%; in experiment [16] it was 95.7%; in experiment [17] it was 102%.

As to `COC(=O)c1cncc(C(=O)Nc2ccc(-n3cnc4ccccc43)cc2)c1`, the growth is 74.5% in experiment [1]; 97.2% in experiment [2]; 101% in [3]; 107% in experiment [4]; 108% in experiment [5]; 90.5% in experiment [6]. For the same compound, the growth in [7] was 108%; in experiment [8], 107%; in experiment [9], 94.9%; in experiment [10] it was 74.8%; in [11] it was 96.1%; in experiment [12], 105%. Besides, the growth is 112% in experiment [13]; 84.7% in [14]; 103% in experiment [15]; 116% in experiment [16]; 88.4% in experiment [17].

Regarding `COc1cc(C2CC(c3ccc(Nc4nc(NCCO)nc(NCCO)n4)cc3)=NN2c2cc(Cl)cc(Cl)c2)cc(OC)c1OC` (stereo not drawn), the growth in [1] is -13.8% (active); in experiment [2] it was 11.9%; in [3] it was 54.6%; in experiment [4], -20.1% (active); in [5] it was 108%; in [6] it was 4.18% (active). Further, the growth is -22.5% (active) in experiment [7]; -14.5% (active) in experiment [8]; 53.1% in experiment [9]; 75.4% in experiment [10]; -27.2% (active) in experiment [11]; -15.9% (active) in [12]. Besides, the growth was -4.18% (active) in [13]; -60.9% (active) in experiment [14]; 9.76% (active) in [15]; 24.4% in experiment [16]; -25.6% (active) in [17].

For `CCN(CC)CC#CCOC(=O)[C@]1(C)CCC[C@]2(C)[C@H]3C[C@H]4C(C(C)C)=C[C@]3(CC[C@H]21)[C@@H]1C(=O)CCC(=O)[C@@H]14`, the growth in experiment [1] is 17.5%; in experiment [2] it was 39.6%; in experiment [3], 62.4%; in experiment [4] it was 36.4%; in [5], 77.8%; in experiment [6], 64.2%. Besides, the growth was 58.5% in experiment [7]; 69.3% in experiment [8]; 45.7% in experiment [9]; 35.5% in experiment [10]; 63.7% in experiment [11]; 74% in [12]. Moreover, the growth in [13] is 55.1%; in [14], 25.1%; in experiment [15], 35.8%; in experiment [16], 75%; in [17], 51.9%.

Turning to `O=c1[nH]c2ccccc2cc1-c1nc2ccncc2[nH]1`, the growth in experiment [1] was -0.575% (active); in experiment [2], 88.7%; in experiment [3] it was 112%; in [4] it was 85.5%; in experiment [5] it was 90.5%; in [6], 84.2%. Further, the growth is 90.9% in experiment [7]; 76.1% in experiment [8]; 108% in experiment [9]; 77.8% in experiment [10]; 91.3% in experiment [11]; 82.8% in [12]. Besides, the growth was 88.4% in experiment [13]; 57.2% in experiment [14]; 63.2% in [15]; 93.3% in experiment [16]; 22.8% in [17].

`CC(C)(C#N)c1cc(F)cc(C(=O)Nc2cc(Nc3ncccc3-c3ncnc4nc[nH]c34)ccc2F)c1`: the growth is 23.7% in [1]; 41.1% in experiment [2]; 37% in experiment [3]; 70.3% in experiment [4]; 63.7% in experiment [5]; 15.4% in experiment [6]. In addition, the growth in experiment [7] was 55.2%; in experiment [8] it was 39.9%; in experiment [9] it was 37.1%; in experiment [10], 42.8%; in experiment [11], 39.7%; in [12], 48%. For the same compound, the growth in experiment [13] is 28.7%; in experiment [14], 58.1%; in experiment [15], 19.2%; in experiment [16] it was 27.3%; in experiment [17] it was 36%.

Regarding `Cc1ccc2nc3nc4ccc[nH]c4cc3c2c1`, the growth in experiment [1] was 49.3%; in [2], 99.7%; in [3], 90.9%; in [4] it was 65.8%; in experiment [5], 89.2%; in [6], 68.2%. In addition, the growth was 77.6% in experiment [7]; 90.2% in experiment [8]; 99.9% in [9]; 10.3% in experiment [10]; 93.2% in [11]; 106% in experiment [12]. In addition, the growth is 108% in experiment [13]; 2.23% (active) in [14]; 97.1% in experiment [15]; 63.7% in experiment [16]; 47.8% in [17].
